The record followed here is PubChem BioAssay (Tox21).

Experiment [1] can be described thus: A CellTox Green Cytotoxicity Assay to monitor cytotoxicity in HEK293 cells - 32 hour (AID 1224881). Further: nearly all actives have a fitted effect of over 40% in size. Further: potency means the concentration at half of the fitted maximal effect. A digest of the protocol:
(§1)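 Cytotoxicity was tracked continuously in HEK293 cells by a DNA-binding dye excluded from viable cells. Compounds were transferred in DMSO 5 h after seeding; fluorescence was recorded at intervals up to 40 h.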

The nature of experiment [2]: A CellTox Green Cytotoxicity Assay to monitor cytotoxicity in HepG2 cells - 0 hour (AID 1224882). Further: nearly all actives have a fitted effect of over 35% in size. A digest of the protocol:
(§2)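 Real-time, homogeneous cytotoxicity readout: dead-cell DNA staining by CellTox Green in HepG2 monolayers, fluorescence measured at timed intervals up to 40 h of continuous compound exposure.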

Experiment [3] in a line: A CellTox Green Cytotoxicity Assay to monitor cytotoxicity in HepG2 cells - 32 hour (AID 1224883). Further: nearly all actives have a fitted effect of over 50% in size. Further: potency means the concentration at half of the fitted maximal effect. A digest of the protocol:
as §2

A short description of experiment [4]: A CellTox Green Cytotoxicity Assay to monitor cytotoxicity in HEK293 cells - 8 hour (AID 1224884). Further: nearly all actives have a fitted effect of over 35% in size. The method, boiled down:
as §1

Experiment [5] in a line: qHTS RealTime-Glo MT Cell Viability Assay in HepG2 cells - 16 hour (AID 1224885). Further: nearly all actives have a fitted effect of over 50% in size. A digest of the protocol:
(§3)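 Compound treatment began 5 h after plating HepG2 cells (600/well) with NanoLuc luciferase and prosubstrate. Plates stayed at 37 C for 40 h; luminescence was captured at six time points, 0 h through 40 h.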

The nature of experiment [6]: qHTS RealTime-Glo MT Cell Viability Assay in HEK293 cells - 24 hour (AID 1224886). Further: nearly all actives have a fitted effect of over 50% in size. Further: potency means the concentration at half of the fitted maximal effect. A digest of the protocol:
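Quantitative high-throughput screen of the Tox21 10K library in HEK293: cells and RealTime-Glo reagents plated together, compound added at 5 h, luminescence monitored through 40 h at 37 C.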
For orientation: Quantitative high-throughput screening tests each substance at several concentrations.

Experiment [7] is described as follows: qHTS RealTime-Glo MT Cell Viability Assay in HEK293 cells - 8 hour (AID 1224887). Further: top concentration of the series differs between compounds; nearly all actives have a fitted effect of over 50% in size. A digest of the protocol: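 Nonlytic bioluminescent viability monitoring. HEK293 at 600 cells/well with reagent; 5 h settle; compound transfer by pintool; plates held at 37 C and read at set time points.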
Experiment [8] in a line: A CellTox Green Cytotoxicity Assay to monitor cytotoxicity in HEK293 cells - 16 hour (AID 1224888). Further: nearly all actives have a fitted effect of over 35% in size. A digest of the protocol: as §1
The nature of experiment [9]: qHTS RealTime-Glo MT Cell Viability Assay in HepG2 cells - 0 hour (AID 1224889). Further: nearly all actives have a fitted effect of over 50% in size. The method, boiled down:
as §3

A short description of experiment [10]: A CellTox Green Cytotoxicity Assay to monitor cytotoxicity in HepG2 cells - 8 hour (AID 1224890). Further: nearly all actives have a fitted effect of over 45% in size. The method, boiled down: as §2

“And” between values parts separate entries of the source, which are not always exact repeats. Identical values can stand only once. Records with an inconclusive call do not appear. The source holds several records for some structures; these can differ, active in one and inactive in another. The source made the active and inactive calls. The call rests on the fitted dose curve; in most records, active means well fitted curve in the direction sought with a large enough effect in the repeat runs; inconclusive means weak or mixed curves; inactive means no such curve, though single readings can be large; an effect the other way counts as inactive or inconclusive.

In the case of `CCOP(=O)(Sc1ccccc1)Sc1ccccc1`, the Potency entry in experiment [1], in [2], in experiment [3], in [4], in experiment [5] and in [6] was “inactive” each time. In addition, the Potency result in experiment [7], in experiment [8], in experiment [9] and in experiment [10] was “inactive” in each case.

In the case of `O=c1[nH]c2cc(Cl)ccc2n1C1CCNCC1`, the Potency entry in experiment [1], in [2], in [3], in experiment [4], in experiment [5] and in [6] was “inactive” each time. Also, the Potency entry in experiment [7], in [8], in experiment [9] and in experiment [10] was “inactive” throughout.

On to `CC(Cc1ccc(OCC(=O)O)cc1)NCC(O)c1csc(C(F)(F)F)n1` (centres undefined), for which the Potency entry in [1], in [2], in experiment [3], in [4], in experiment [5] and in [6] was “inactive” each time. For the same compound, the Potency result in experiment [7], in experiment [8], in experiment [9] and in experiment [10] was “inactive” throughout.

In the case of `N#Cc1c2ccccc2cc2ccccc12`, the Potency entry in experiment [1], in [2], in experiment [3], in [4], in experiment [5] and in experiment [6] was “inactive” throughout. Moreover, the Potency result in experiment [7], in experiment [8], in [9] and in experiment [10] was “inactive” in each case.

Turning to `CCCC[N+]1(C)CCCC1` (tested in a mixture with another compound), the Potency entry in [1], in experiment [2], in experiment [3], in experiment [4], in experiment [5] and in [6] was “inactive” in each case. The Potency entry in [7], in experiment [8], in experiment [9] and in experiment [10] was “inactive” in each case.

With `Cc1ccn2nc(S(=O)(=O)Nc3c(F)cccc3F)nc2n1`, the Potency entry in [1], in experiment [2], in [3], in [4], in [5] and in experiment [6] was “inactive” throughout. Besides, the Potency result in [7], in experiment [8], in [9] and in experiment [10] was “inactive” each time.

As to `O=C(N[C@H]1N=C(c2ccccc2F)c2cccc3c2N(CC3)C1=O)c1cc2ccccc2[nH]1`, the Potency entry in [1], in experiment [2], in [3], in experiment [4], in experiment [5] and in experiment [6] was “inactive” each time. The Potency result in experiment [7], in experiment [8] and in [9] was “inactive” in each case.

For the compound `O=Cc1ccccc1`, the Potency result in experiment [1], in [2], in [3], in [4], in experiment [5] and in [6] was “inactive” in each case. Besides, the Potency entry in experiment [7], in [8], in experiment [9] and in experiment [10] was “inactive” throughout.

As for `O=[N+]([O-])[O-].[Tl+]`, the Potency entry in experiment [1], in experiment [2], in experiment [3], in [4], in experiment [5] and in experiment [6] was “inactive” in each case. The Potency entry in [7], in experiment [8], in [9] and in [10] was “inactive” each time.

In the case of `CN/C(=N\[N+](=O)[O-])NCc1cnc(Cl)s1`, the Potency result in [1], in experiment [2], in experiment [3], in experiment [4], in experiment [5] and in experiment [6] was “inactive” each time. Besides, the Potency entry in experiment [7], in experiment [8] and in [9] was “inactive” in each case.

With `COc1nc(C)nc(NC(=O)NS(=O)(=O)c2ccccc2Cl)n1`, the Potency result in experiment [1], in [2], in experiment [3], in experiment [4], in experiment [5] and in experiment [6] was “inactive” throughout. For the same compound, the Potency result in experiment [7], in experiment [8] and in [9] was “inactive” throughout.

For the compound `CCN(CC)C(=S)S`, the Potency in experiment [1] is 17.5 µM (active) and 4.87 µM (active) and 11 µM (active); in experiment [3] it was “inactive and 6.88 µM (active) and 21.9 µM (active)”; in [6], 4.87 µM (active) and 12.3 µM (active). Moreover, the Potency result in [2], in experiment [4], in experiment [5], in experiment [7], in [8] and in [9] was “inactive” each time. Also, the Potency entry in experiment [10] is “inactive”.

For `COc1ccc2c(c1OC)C(=O)O[C@@H]2[C@H]1c2cc3c(cc2CCN1C)OCO3`, the Potency result in experiment [1], in experiment [2], in experiment [3], in experiment [4], in [5] and in experiment [6] was “inactive” each time. Further, the Potency entry in experiment [7] and in [8] was “inactive” throughout.

Take `O=[N+]([O-])c1cccc2cccc([N+](=O)[O-])c12`: the Potency entry in experiment [1], in experiment [2], in experiment [3], in experiment [4], in [5] and in experiment [6] was “inactive” throughout. Moreover, the Potency entry in experiment [7], in experiment [8], in [9] and in [10] was “inactive” in each case.

Consider `CCOC(=O)CCN(SN(C)C(=O)Oc1cccc2c1OC(C)(C)C2)C(C)C`, for which the Potency entry in experiment [1], in [2], in [3], in experiment [4], in experiment [5] and in experiment [6] was “inactive” in each case. In addition, the Potency entry in experiment [7], in experiment [8], in experiment [9] and in experiment [10] was “inactive” each time.

In the case of `Cc1c([N+](=O)[O-])c(C)c([N+](=O)[O-])c(C(C)(C)C)c1[N+](=O)[O-]`, the Potency entry in experiment [1], in experiment [2], in [3], in experiment [4], in experiment [5] and in [6] was “inactive” in each case. In addition, the Potency entry in [7], in experiment [8], in experiment [9] and in experiment [10] was “inactive” in each case.

Turning to `CC(Cc1ccccc1)N(C)Cc1ccco1` (centres undefined), the Potency result in experiment [1], in [2], in experiment [3], in [4], in experiment [5] and in experiment [6] was “inactive” each time. Moreover, the Potency entry in experiment [7], in experiment [8], in experiment [9] and in experiment [10] was “inactive” throughout.

Regarding `CNC(=O)/C=C(\C)OP(=O)(OC)OC`, the Potency entry in experiment [1], in experiment [2], in [3], in [4], in experiment [5] and in experiment [6] was “inactive” each time. Besides, the Potency result in [7], in experiment [8], in [9] and in experiment [10] was “inactive” throughout.

Consider `O=S(=O)(NS(=O)(=O)C(F)(F)F)C(F)(F)F`, for which the Potency entry in experiment [1], in [2], in experiment [4], in [5], in experiment [7] and in experiment [8] was “inactive” throughout. The Potency entry in experiment [9] and in experiment [10] was “inactive” in each case. Moreover, the Potency is 48.9 µM (active) in experiment [3] and 1.23 µM (active) in [6].

Regarding `ClC(Cl)C(Cl)(Cl)Cl`, the Potency entry in experiment [1], in [2], in experiment [3], in experiment [4], in experiment [5] and in experiment [6] was “inactive” in each case. Besides, the Potency result in [7], in [8] and in experiment [9] was “inactive” each time.

As to `CCCCC/C=C\C/C=C\C/C=C\C/C=C\CCCC(=O)NCC(=O)O`, the Potency result in [1], in experiment [2], in experiment [3], in experiment [4], in [5] and in [6] was “inactive” throughout. Also, the Potency entry in [7], in experiment [8], in experiment [9] and in [10] was “inactive” each time.

Take `COCCC#N`: the Potency entry in experiment [1], in experiment [2], in experiment [3], in experiment [4], in [5] and in [6] was “inactive” in each case. Further, the Potency entry in experiment [7], in experiment [8], in experiment [9] and in experiment [10] was “inactive” each time.
